Screening data (PubChem BioAssay)
ALDH1A1 inh – inhibitors of human aldehyde dehydrogenase 1A1; Purified ALDH1A1, NADH fluorescence, propionaldehyde substrate; Potency, µM (titrated, usually from 75.3 µM), without a hit: at the top dose activity, negative = inhibition, most hits filed as inhibitors; 220,000 tested, 7.3% active; AID 1030;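 note: potency is the fitted concentration of half-maximal effect; plate controls were no enzyme wells and a reference inhibitor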
NPSR antagonist – antagonists of human neuropeptide S receptor cAMP signaling; CHO-NPSR cells, cAMP TR-FRET, antagonist mode; Potency, µM (titrated, usually from 38.3 µM), for the others: at the top dose activity change, negative = inhibition, most hits filed as inhibitors; 220,000 tested, 1% active; AID 1461; active = well fitted curve in the direction sought with a large enough effect; inconclusive = small, poorly fitted or top-dose-only effect, or another doubt; inactive = no such curve, though single readings can be large; an effect the other way counts as inactive or inconclusive; note: potency is the fitted concentration of half-maximal effect; nearly all actives have a fitted effect of over 50% in size
Target sequence (Q6W5P4 whole entry, looked up): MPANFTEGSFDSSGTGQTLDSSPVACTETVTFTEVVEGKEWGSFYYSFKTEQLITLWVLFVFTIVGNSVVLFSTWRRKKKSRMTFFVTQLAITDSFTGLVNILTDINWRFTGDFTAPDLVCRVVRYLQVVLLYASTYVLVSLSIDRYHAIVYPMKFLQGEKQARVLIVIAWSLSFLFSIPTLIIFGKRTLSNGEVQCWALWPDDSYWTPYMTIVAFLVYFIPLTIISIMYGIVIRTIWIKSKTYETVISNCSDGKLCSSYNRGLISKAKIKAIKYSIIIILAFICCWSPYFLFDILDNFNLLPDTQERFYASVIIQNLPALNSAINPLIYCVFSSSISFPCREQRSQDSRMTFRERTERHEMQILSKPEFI
Coupling enz – inhibits coupling enzyme system, counter-screen for aldolase hits | coupling enzyme system counterscreen, AmpLite Red fluorescence | activity change, negative = inhibition, % at 58.2 µM, hits read low | 290,000 tested, 0.67% active | AID 2472; in the data active = activity change below about -30%
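Final compound at 57.5 uM, incubated 10 min at RT with coupling enzyme reagent (glyceraldehyde-3-phosphate), then 20 min with substrate and AmpLite Red detection. Fluorescence read at 525/598 nm; tests interference with the coupling assay, not aldolase inhibition.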
JMJD2E inh – inhibitors of human JMJD2E histone demethylase; B2RXH2; JMJD2E catalytic domain, FDH-coupled NADH fluorescence (FDH is formaldehyde dehydrogenase); Potency, µM (doses to about 57.1 µM), without a hit: at the highest dose activity change, negative = inhibition, actives largely listed as inhibitors; 230,000 tested, 1.6% active; AID 2147;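 note: potency is the fitted concentration of half-maximal effect; 0% = wells with enzyme and -100% = buffer wells without enzyme; nearly all actives have a fitted effect of over 50% in size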
Target sequence (B2RXH2 1-337 limits assumed): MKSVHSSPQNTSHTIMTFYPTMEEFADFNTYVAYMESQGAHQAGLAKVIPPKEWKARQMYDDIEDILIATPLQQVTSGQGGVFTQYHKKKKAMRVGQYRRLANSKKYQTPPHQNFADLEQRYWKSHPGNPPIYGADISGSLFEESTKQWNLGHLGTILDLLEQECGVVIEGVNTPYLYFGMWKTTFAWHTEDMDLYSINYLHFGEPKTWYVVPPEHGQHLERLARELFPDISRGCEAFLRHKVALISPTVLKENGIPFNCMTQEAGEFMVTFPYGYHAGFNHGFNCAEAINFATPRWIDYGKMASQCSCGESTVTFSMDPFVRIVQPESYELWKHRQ
GoLoco inh red – blocks human Gai1 binding to RGS12 GoLoco peptide, red readout. P63096. Gai1:RGS12 GoLoco peptide FP, rhodamine, 10 min. Potency, µM (series often up to 61.6 µM), for the others: top-dose activity, negative = inhibition, usual class: inhibitors. 230,000 tested, 0.44% active. AID 880; active = well fitted inhibition curve with a large enough effect, not every such curve was filed as active; inactive = no such curve, though single readings can be large or run the other way; note: potency is the fitted concentration of half-maximal effect; nearly all actives have a fitted effect of over 30% in size
Sfp PPTase inh – Sfp phosphopantetheinyl transferase inhibition; Potency, µM, inactives show largest response in the series, negative = inhibition, actives largely listed as inhibitors; AID 1490; Biochemical Sfp PPTase activity, qHTS; Q9F4F7; 310,000 tested, 3.5% active; active = well fitted curve in the direction sought with a large enough effect; inconclusive = small, poorly fitted or top-dose-only effect, or another doubt; inactive = no such curve, though single readings can be large; an effect the other way counts as inactive or inconclusive;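 note: the enzyme is Sfp with the accession as filed and its product quenches rhodamine fluorescence; potency is the fitted concentration of half-maximal effect; 0% = enzyme reaction without inhibitor and -100% = no enzyme wells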
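Step 1, compound plus 15 nM Sfp-PPTase, 15 min, room temperature. Step 2, add rhodamine-CoA (5 uM) and BHQ-2-YbbR (12.5 uM). Step 3, read 525/598 nm fluorescence at 0 and 30 min.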
* = called active by the depositor; ? = inconclusive; · = no result given; ! = a repeat was not active; [ ] = remark or other dose. Compounds with a hit are over-represented: about 8.5% of the library has one in this group of screens. Unless noted, calls come from the whole dose curve; as a rule, active = well fitted inhibition curve with a large enough effect (not every such curve was filed as active); inconclusive = small, poorly fitted or top-dose-only effect, or another doubt; inactive = no such curve, though single readings can be large or run the other way. Unless noted, % is set by controls: 0 for no effect and ±100 for the full control effect.

SMILES	ALDH1A1 inh	NPSR antagonist	Coupling enz	JMJD2E inh	GoLoco inh red	Sfp PPTase inh
Cc1ccc(C(=O)O/N=C(\c2ccccc2)c2cccnc2)cc1	?	4%	0	6%	-1%	4%
CCC1=C2CC[C@H]3C(=O)N(CC(=O)OC)C(=O)[C@H]3[C@H]2[C@@]2(C)C(=O)N(CC3CC3)C(=O)N2C1=O	-8%	·	1	-19%	3%	50µM*
Cc1ccnc(NC(c2ccccc2O)c2oc(CO)cc(=O)c2O)c1 (stereo not drawn)	13µM*	-7%	-33*	?	7%	10µM*
CCCn1nnnc1NCc1ccccc1C	·	·	2	·	·	21%
C/C(=C\c1ccccc1)CN1CCC(C(=O)N2CCC(C)CC2)CC1	35µM*	-8%[46.1 µM]	1	?	-2%	-10%
Nn1cnnc1SCC(=O)Nc1ccc(C2CCCCC2)cc1	11µM*	-14%[46.1 µM]	2	3%	-4%	10%
Cc1nnc(NC(=O)CCS(=O)(=O)Cc2ccccc2)s1	·	·	0	·	·	-27%
O=C(c1ccc(=O)[nH]c1)N1CCN(S(=O)(=O)c2cc(C(F)(F)F)ccc2Cl)CC1	·	·	0	·	·	10%
CS(=O)(=O)c1ncc(Cl)c(C(=O)Nc2ccc3ccccc3c2)n1	?	10µM*	-1	-2%	-3%	13µM*
CCN(CC)S(=O)(=O)c1cc([N+](=O)[O-])ccc1NNC(=O)Nc1ccc(Cl)c(Cl)c1	-16%	10µM*	-2	-17%	-7%	?
COCCn1c(-c2ccc(-c3ccccc3Cl)o2)nc2c1c(=O)[nH]c(=O)n2CC(C)C	-12%	-5%[46.1 µM]	1	-3%	·	18µM*
CCN1CCN(C(=O)CCc2nnc(CCc3c[nH]c4ccccc34)o2)[C@@H](C)C1=O	·	·	2	·	·	15%
Cc1ccc([N+](=O)[O-])c(N)c1	-6%	·	·	·	10%	·
COCC(=O)Nc1nc(-c2ccc([N+](=O)[O-])cc2)cs1	1%	-4%	1	7%	10%	-5%
CC(=O)Nc1ccc(S(=O)(=O)NCCc2cn3nc(C)c(C)nc3n2)cc1	·	·	-5	·	·	13%
O=C1CN(C(=O)COc2ccccc2F)c2ccccc2N1	18µM*	13%	2	4%	-3%	-12%
COCCNC(=O)CSc1nc2cc(OC)c(OC)cc2c(=O)n1Cc1ccco1	2.2µM*	-9%[46.1 µM]	1	-1%	10%	2%
O=C(NCc1cccc(C(F)(F)F)c1)C1CCCN(c2cnccn2)C1 (stereo not drawn)	·	·	-2	·	·	4%
Cc1ccc(CN(C)c2nc(-c3cccnc3)nc3ccccc23)o1	·	·	0	·	·	0%
COc1ccc([N+](=O)[O-])cc1NC(=O)CSc1nc(C)cc(C)n1	?	13%	-3	1%	-2%	22µM*
CCOC(=O)C(NC(=O)CCl)(Nc1sc(C)c(CC)c1C#N)C(F)(F)F (stereo not drawn)	-1%	10%	-2	-17%	-7%	-8%
Cc1nc(CNS(=O)(=O)c2cc(C)c(C)cc2C)cs1	13µM*	-21%[46.1 µM]	-13	-1%	-7%	-7%
O=C(c1cnn(C(=O)COc2ccc(Cl)cc2)c1)c1ccccc1O	4.5µM*	6%	-11	-6%	4%	14%
Oc1ccc(NC(=S)Nc2ccc(O)cc2)cc1	?	-21%	-23	?	-19%	45µM*
O=C(CSc1nc2sccc2c(=O)[nH]1)N1CCN(c2ccccc2)CC1	·	·	2	·	·	-6%
SMILES	ALDH1A1 inh	NPSR antagonist	Coupling enz	JMJD2E inh	GoLoco inh red	Sfp PPTase inh
O=c1c2cc([N+](=O)[O-])ccc2nc(CN2CCN(c3ccccn3)CC2)n1-c1ccccc1F	14µM*	-13%	-1	?	1%	?
CCOC(=O)N1CCN(C(=O)CCn2c(=S)[nH]c3ccsc3c2=O)CC1	1%	1%	0	-4%	-11%	56µM*
O=C(O)c1cc(-c2ccc3c(c2)OCO3)nc2ccc(Br)cc12	3%	6.3µM*	-9	?	-9%	-5%
CCOc1ccccc1N1CCN(C(=O)c2ccc(OCC(=O)N3CCOCC3)c(OC)c2)CC1	·	·	-2	·	·	7%
CCCc1cc(C(=O)N2CCCC(Nc3ccc(C)c(C)c3)C2)n(C)n1 (stereo not drawn)	·	·	1	·	·	5%
Cc1cc2nnn(-c3nnc(-c4ccccc4)c4ccccc34)c2cc1C	15%	?	3	19%	0%	4%
N#CC1=C(N)N(c2ccccc2C#N)C2=C(C(=O)CCC2)C1c1ccsc1 (stereo not drawn)	25µM*	-15%[46.1 µM]	-2	-3%	14%	1%
NC(=O)c1nsc(C(=O)N(CC(=O)NC2CCCCC2)Cc2ccc(F)cc2)c1N	·	·	2	·	·	6%
Cc1ccc(S(=O)(=O)N2c3ccccc3NC(=O)C2CC(=O)Nc2ccccc2)cc1 (stereo not drawn)	20µM*	-23%[46.1 µM]	4	1%	-2%	9%
Nc1[nH]n(-c2ccccc2)c(=O)c1N=Nc1ccc2ncsc2c1	·	38%	2	-1%	-16%	50µM*
CCOC(=O)c1cccc(NC(=O)c2ccc3c(c2)OCO3)c1	·	·	1	·	·	2%
O=C(O)CCc1ccc(S(=O)(=O)NCCc2ccccc2)cc1	1.8µM*	-7%[46.1 µM]	4	-2%	·	9%
CC(C)C[C@@H](CC(=O)N[C@@H](CCC(=O)O)CC(=O)O)NC(=O)[C@@H]1CNCC[C@H]1NC(=O)C[C@@H](NC(=O)C[C@H](Cc1ccccc1)NC(=O)[C@@H]1CCCC[C@H]1N)C(C)C	-9%	·	6	-16%	0%	-6%
CCOc1ccc(CCn2c(-c3ccco3)nc3ccccc3c2=O)cc1OCC	-7%	?	-2	?	15%	56µM*
CC(CN1c2ccccc2Sc2ccccc21)N(C)C (stereo not drawn)	?	1%	0	-7%	9%	50µM*!
O=C(Nc1cccc(S(=O)(=O)Nc2ccccc2F)c1)c1ccc2ccccc2n1	3.2µM*	-32%	-4	-12%	-29%	8.9µM*
CCCCn1c(=O)[nH]c(=O)c2c1nc(CN(C)Cc1cccc(OC)c1OC)n2CCC	·	·	1	·	·	50µM*
CCOC(=O)c1cnc(SCC(=O)c2ccccc2)nc1N	-31%	-3%[46.1 µM]	4	2%	-6%	45µM*
O=C(CCSc1nc(-c2ccco2)cc(C(F)(F)F)n1)N1CCCc2ccccc21	18µM*	?	-3	-28%	4%	-10%
O=C1[C@H]2[C@H]3[C@H](O)[C@H](O)C/C(=N/OC[C@@H](O)COCc4ccco4)[C@H]3CC[C@@H]2C(=O)N1Cc1ccc2c(c1)OCO2	2%[13.5 µM]	·	2	·	·	9%
O=C(c1ccsc1)N1CCCC(Nc2cccc(F)c2)C1 (stereo not drawn)	·	·	-3	·	·	6%
CCCc1cc(=O)oc2c(C)c(OC(C)C(=O)NCCN3CCOCC3)ccc12 (stereo not drawn)	·	·	·	·	·	9%
